# Test results taken from PubChem BioAssay (NCI).
# The panel holds about 83,000 compounds, 20% with a hit somewhere; the sample as a whole holds those more often.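 Each cell line was grown in a 96-well plate and treated with one concentration of compound for 48 hours. Values below 10 were considered active.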 A number with no mark means an inactive call. Activity calls are given as the source filed them.
# Tested on: HL-60(TB) leukemia
# Test: NCI-60 one-dose screen, 48 h (100 = growth as untreated, 0 = no growth, -100 = all killed)
# Conditions: 10 µM unless noted
row,SMILES,growth
1,COc1cc2cc(Oc3ccc(NC(=O)Nc4ccc(C(F)(F)F)cc4)cc3)c(C)nc2cc1OC,75.3%
2,Nc1c(-c2nc3ccccc3c(=O)[nH]2)nnn1-c1ccc(Cl)cc1,94%
3,OC(c1ccccc1)(c1ccccc1)c1ccccc1-c1ccccc1,82%
4,Cc1nn(-c2ccccc2)c2c1oc(=O)c1cc(Cl)ccc12,84.3%
5,Nc1cccc2c1CN(C1CCC(=O)NC1=O)C2=O (stereo not given),105%
6,N/C(=N\O)c1ccncc1,102%
7,COc1ccc2nc3cc(Cl)ccc3c(NCCNc3c4ccc(Cl)cc4nc4ccc(OC)cc34)c2c1,-75% (active)
8,O=C(CSc1ncc(-c2ccccc2)n1-c1ccccc1)Nc1ccc(-c2nc3ccccc3s2)cc1,100%
9,CC(C)=NNc1ncnc2c1ncn2C1OC(CO)C(O)C1O (stereo not given),6.58% (active)
10,CS(=O)(=O)Nc1cncc(-c2ccc3ncnc(Nc4cncc(Cl)c4)c3c2)c1,71.5%
11,Cc1cc(N(CCCNc2ccnc3cc(Cl)ccc23)Cc2ccccn2)nc(N2CCOCC2)n1,102%
12,O=C(CCl)NCCNc1nccc(Nc2ccc(S(=O)(=O)Nc3ccccn3)cc2)n1,10.2%
13,COc1cc(NCC(=O)Nc2cc(Nc3cccc(C(F)(F)F)c3)ncn2)c(Cl)c(OC)c1Cl,79.2%
14,O=C(COc1ccc(/C=C2\Oc3ccc4ccccc4c3C2=O)cc1)c1ccc(Cl)cc1,86.5%
15,NC(=O)c1cccc(-n2ccc3cc(NC(=O)Nc4ccc(Cl)c(Cl)c4)ccc32)n1,102%
16,CCCCN(CCCC)C(=O)CC,97.3%
17,CN(C)CCCNc1nc2ccccc2c2c(=O)c3cc(F)ccc3sc12,-43.5% (active)
18,C=C1C(=O)O[C@H]2[C@H]1CC/C(Cn1cc(-c3cc(C(F)(F)F)cc(C(F)(F)F)c3)nn1)=C\CC[C@@]1(C)O[C@@H]21,-49.1% (active)
19,Cc1cccc(NC(=O)Cn2cc(CN3CCN(c4ccnc5cc(Cl)ccc45)CC3)nn2)c1,89.1%
20,COc1ccc(C2c3ccc4ccccc4c3Oc3ncn(CCCn4ccnc4)c(=N)c32)cc1OC (stereo not given),40.7%

row,SMILES,growth
1,N#Cc1c(-c2ccc(F)cc2)c(C#N)c2c(C#N)c(N)nn2c1N,99.7%
2,CC(C)(CC(=O)O)CC(=O)O,103%
3,COc1ccc(-c2[nH]c3ccccc3c2-c2ccc(OC)cc2)cc1,24.6%
4,Clc1ccc(N2CCN(CCCN3CCN(c4cccc(Cl)c4)CC3)CC2)cc1,17%
5,Cn1c(C(N)=O)cc2c1-c1nc(Nc3ccccc3)ncc1CCC2,40.6%
6,N#C/C(=C\c1ccc(Br)cc1)n1nnc2ccccc21,2.58% (active)
7,O=C(CSc1nc2c(n1Nc1ccccc1)-c1ccccc1SC2)Nc1nc(-c2ccc(Cl)cc2)cs1,104%
8,COc1cc2ncnc(Oc3ccc(NC(=O)Nc4ccc(C5(C#N)CCCC5)cc4)c4ccccc34)c2cc1OC,72.6%
9,CC[C@@H](C(=O)[C@H](C)[C@H](O)[C@@H](C)[C@H]1O[C@H]([C@@H](CC)C(=O)N(CC)CC)CC[C@H]1C)C1O[C@]2(C=C[C@@H](O)[C@]3(CC[C@@](C)([C@H]4CC[C@](O)(CC)[C@H](C)O4)O3)O2)[C@H](C)C[C@@H]1C (stereo not given in full),-28.8% (active)
10,CCC(CC)n1c(C)cc(=O)n1C(CC)CC,88%
11,CCCCCCCCSC1=CC(=O)C(OC)=C(OC)C1=O,-10.5% (active)
12,O=C(O)C(=O)O,151%
13,COc1ccc2cc(Cn3cc[n+](Cc4ccc5ccccc5c4)c3)ccc2c1,-46.6% (active)
14,COc1ccc(-n2c(C(O)c3ccccc3)nn(CN3CCOCC3)c2=S)cc1 (stereo not given),126%
15,Clc1ccc(C2=NN=C3C(Cc4ccccc4)=Nc4ccccc4N3C2)cc1,25.2%
16,COc1cc(/C=C/c2cc(/C=C/c3ccc(O)c(OC)c3)n(-c3ccccc3)n2)ccc1O,-42.2% (active)
17,CN1CCN(CCCNc2nccc(-c3c(-c4ccc(F)c(O)c4)nc4sccn34)n2)S1(=O)=O,78.3%
18,CCc1c(Nc2ccc(C)cc2)nc(N)[nH]c1=O,89.6%
19,CCCCC[n+]1ccc(SCC(=O)N(C)c2ccc(Oc3ccccc3)cc2)c2ccccc21,3.74% (active)
20,O=c1c2cc(C(F)(F)F)ccc2sc2c(NCCCNCCO)nc3ccccc3c12,-19% (active)
